# Laboratory results as given in PubChem BioAssay AID686978 (National Center for Advancing Translational Sciences (NCATS), 2013).
# Among all 420,000 compounds or so, about 64,000 (15%) were called active. Not shown: some 27% with an inconclusive outcome. The call rests on the fitted dose curve; in most records, active means well fitted inhibition curve with a large enough effect; inconclusive means small, poorly fitted or top-dose-only effect; inactive means flat fitted curve, though single readings scatter. These entries were drawn from the full list. Entries that show only a call come without a potency.
# Assay: qHTS for Inhibitors of human tyrosyl-DNA phosphodiesterase 1 (TDP1): qHTS in cells in absence of CPT; further: nearly all actives have a fitted effect of over 55% in size
# Details: DT40 Tdp1-/- hTDP1 cells, no CPT, ATP luminescence, 48 h; activity change, negative = growth inhibition: at 46.2 µM (top of the series)
# In short: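 Chicken DT40 Tdp1-/- cells stably complemented with human TDP1 were seeded at 400 cells/well with DMSO in place of 20 nM camptothecin. After compound pinning, cells grew at least 48 hr at 37 °C; viability read by CellTiter-Glo luminescence.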
# Potency means the concentration at half of the fitted maximal effect.
row,SMILES,Potency
1,CCn1c(SCC(=O)NNC(=O)c2ccc(OC)cc2)nnc1C(C)C,20.6 µM (active)
2,CCc1nccn1S(=O)(=O)c1cc(Br)ccc1Br,inactive
3,CCNC(=O)N1CCN(S(=O)(=O)c2ccc3c(c2)OCCCO3)CC1,inactive
4,O=C(Nc1cc2ccccc2oc1=O)C1CCCCC1,inactive
5,CCCn1c(SCC(=O)c2ccc3c(c2)OCCO3)nnc1C(C)C,20.6 µM (active)
6,CC(C)N(Cc1nnc(-c2ccc(Cl)cc2)o1)C(=O)C1=COCCO1,inactive
7,CCCCCCCNc1ccc(/C=C/c2ccnc3ccccc23)cc1,10 µM (active)
8,Cc1ccc(Oc2cnn(-c3ccccc3)c(=O)c2Br)cc1,inactive
9,Cc1cccc(N(C(=O)c2csnn2)C(C(=O)NCc2ccccc2)c2ccncc2)c1 (stereo unspecified),inactive
10,CCn1c2ccccc2c2cc(NC(=O)CNC)ccc21,inactive
11,CC(=O)Nc1cccc(NC(=O)CSc2nccn2Cc2ccc(F)cc2)c1,inactive
12,O=C(CSc1nnc(SCc2ccc(F)cc2)s1)Nc1ccc(C(=O)O)cc1,inactive
13,CCCCCCCCCCOC(=O)Cn1c(COc2ccc(C)cc2)[n+](C)c2ccccc21,3.26 µM (active)
14,Cc1ccc(S(=O)(=O)N2CCN(C(=O)N3CCOCC3)CC2)c(C)c1,inactive
15,CNc1nc(-c2ccccc2)cc(-c2ccccc2)n1,inactive
16,CC(C)C(=O)Nc1ccc2c3c(cccc13)CC2,inactive
17,NC(=S)NN=Cc1ccc(OC(=O)COc2cc(Cl)c(Cl)cc2Cl)cn1,5.8 µM (active)
18,COc1cccc(N2CCN(C3CC(=O)N(c4ccc(Cl)cc4)C3=O)CC2)c1 (stereo unspecified),inactive

row,SMILES,Potency
1,Nc1ncnc2c1ncn2[C@@H]1O[C@H](CNC(=O)[C@H](N)Cc2cccnc2)[C@@H](O)[C@H]1O,inactive
2,Cn1c(N)cc(=O)n(C)c1=S,inactive
3,CCCc1cc(=O)oc2c(C)c(OC(C)C(=O)NCC(O)c3ccccc3)ccc12 (stereo unspecified),inactive
4,CC(C)CNC(=O)C1(C)CCCN1C(=O)CSc1ccccc1 (stereo unspecified),inactive
5,Cc1ccc(C(=O)NC(=S)NCc2cccnc2)cc1,inactive
6,COc1ccc(CCNC(=O)C(=O)NCC2CCNCC2)cc1OC,inactive
7,CN(CC#CCC(c1ccccc1)c1ccccc1)C(C)(C)C,17.8 µM (active)
8,Cc1cc(N(C)C)cc(C)[n+]1[O-],inactive
9,CC1(C)Cc2c(sc3nc4n(c(=N)c23)CCCCC4)CO1,inactive
10,O=C(Nc1ccc(C(=O)O)c(O)c1)c1ccccc1,inactive
11,Cc1ccc2c(c1)C1CN(C)CCC1N2C(=O)c1ccccc1NS(=O)(=O)c1ccc(F)cc1C (stereo unspecified),inactive
12,CCOC(=O)[C@]12CCCC=C1N(Cc1ccc(Cl)cc1Cl)C(=O)[C@H](CC(=O)N1CCCCC1)C2,23.1 µM (active)
13,O=C(CSc1ccc(-c2ccco2)nn1)NCc1ccc2c(c1)OCO2,inactive
14,CCc1ccc(CN(C)C(C)C(=O)Nc2ccc(S(=O)(=O)N3CCCC3)cc2)cc1 (stereo unspecified),16.4 µM (active)
15,COc1cccc(N(CC(=O)NC2CCCC2)C(=O)CCCC(=O)Nc2ccccn2)c1,inactive
16,O=C(COC(=O)c1cccnc1Cl)Nc1ccc(S(=O)(=O)N2CCOCC2)cc1,inactive
17,COc1cc(NC(=S)N2CCCC(C)C2)cc(OC)c1OC (stereo unspecified),inactive
18,CCOC(=O)c1nn(-c2ccccc2F)c2nc(Nc3ccccc3)cc(=O)n12,inactive
